Compound activity: PubChem BioAssay, several laboratories
Shown are actives, neighbours in structure and some others; about 2.3% of the full set was active somewhere.
EBV LMP1 NFkB = Epstein-Barr LMP1 NF-kappaB reporter inhibition; LMP1-induced NF-kappaB luciferase reporter cells, luminescence; inhibition, % at 12.5 µM; 0.69% of 350,000 active; AID 504558; in the data active = inhibition above about 41%
MITF TRPM1 inh = MITF TRPM1 promoter inhibition in SK-MEL-5 cells; SK-MEL-5 TRPM1 promoter luciferase, 24 h; inhibition, % at 12.5 µM; 0.83% of 330,000 active; AID 488899;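 active = mean inhibition across replicates of 60% or more, whatever share of single replicates reaches that level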
697 NFkB inh = inhibitors of the PMA/ionomycin-induced NF-kB reporter in 697 B cells | AID 435022 | inhibition, % at 4 µM | 0.33% of 330,000 active | 697 B-cell NF-kB luciferase reporter, 16 h; in the data active = inhibition above about 35%
Jurkat NFkB inh = inhibitors of the PMA/ionomycin-induced NF-kB reporter in Jurkat cells; inhibition, % at 4 µM; 0.53% of 330,000 active; PMA/ionomycin-induced NF-kB luciferase reporter, luminescence; AID 435003; in the data active = inhibition above about 50%
Shn3 3UTR inh = reduces Shn3 3'UTR luciferase signal in osteoblasts. AID 588674. Clone20 osteoblast Shn3 3'UTR firefly luciferase, 24 h. inhibition, % at 12.5 µM. 0.52% of 360,000 active;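 active = mean inhibition of at least 75% with every replicate also reaching 75%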
Gli-Sufu block = antagonists of Gli-Sufu signaling. Sufu-KO-LIGHT fibroblasts, Gli luciferase reporter luminescence. 0.74% of 340,000 active. AID 588413. inhibition, % at 5 µM;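 active = inhibition above about 55%, limit read from the data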
Jurkat NFkB conf = inhibitors of the PMA/ionomycin-induced NF-kB reporter in Jurkat cells, retest; shares compounds with Jurkat NFkB inh; AID 435020; inhibition, % at 4 µM; Jurkat NF-kB luciferase, 16 h; 27% of 2,700 active;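 active = inhibition reaching about 45% at 4 µM in either replicate, limit read from the data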
Of the large screens only hits and unclear results are named; the others gave an inactive call (follow-up assays come after a bar, where shown).

CN(C)S(=O)(=O)c1cc(NC(=O)COC(=O)CC2Sc3ccccc3NC2=O)ccc1Cl (configuration not stated)	none
Clc1cccc(Cl)c1/C=C/c1nc2ccccc2[nH]1	none | Jurkat NFkB conf inactive
O=C(Nc1ccccc1)c1sc(Cl)nc1-c1ccccc1	none
COC(=O)C1C(=O)c2c([nH]c(C(=O)OC3CCCCC3)c2C)CC1C (configuration not stated)	none | Jurkat NFkB conf inactive
O=C(O)CC1S/C(=N/N=C/c2ccc(Br)cc2)N(c2ccccc2)C1=O (configuration not stated)	none
Cc1ccc(S(=O)(=O)Nc2cccc3cccnc23)cc1	MITF TRPM1 inh 83, Jurkat NFkB inh 92, Gli-Sufu block 63 | Jurkat NFkB conf inactive
CCN1C(=O)c2cccc3c(S(=O)(=O)NCc4ccccc4)ccc1c23	none
O=C(Nc1ccc2c(c1)OCO2)c1ccc2c(c1)OCO2	none
CC(C)(C)c1ccc(C(=O)Nc2ccc(Oc3cccnc3)nc2)cc1	Jurkat NFkB inh 52 | Jurkat NFkB conf inactive
Cc1ccc(N(C(C)C(=O)Nc2cc(Cl)ccc2Oc2ccccc2)S(C)(=O)=O)cc1 (configuration not stated)	none
COc1ccc(CC(=O)OCC(=O)NCc2ccco2)cc1OC	none
O=C(CN1C(=O)NC2(CCOc3ccccc32)C1=O)NCCc1ccccc1 (configuration not stated)	Jurkat NFkB inh 64 | Jurkat NFkB conf inactive
COc1ccc(NC(=S)NNC(=O)c2ccccc2OC(F)F)cc1	Jurkat NFkB inh 53 | Jurkat NFkB conf inactive
Cc1cc(-c2ccc(C(=O)O)s2)cnc1N	none
CC1=Nc2cc(C(=O)NCc3ccco3)ccc2Sc2ccc(C)cc21	Jurkat NFkB inh 51 | Jurkat NFkB conf inactive
COc1ccc(C(=O)NC(=O)COC(=O)c2ccc(C)o2)cc1	none
COc1cccc(NC(=O)c2cnc(SC)nc2C)c1	none
C(=N\NC1=Nc2cccc3cccc1c23)/c1ccccc1	none | Jurkat NFkB conf inactive
Cc1c(C(=O)NC2=NCCS2)oc2ccccc12	none | Jurkat NFkB conf inactive
COc1ccc2c(C)nc(Nc3nc(-c4ccccc4)cc(=O)[nH]3)nc2c1	MITF TRPM1 inh 70, Jurkat NFkB inh 89 | Jurkat NFkB conf 38
C=CCSc1nnc(NC(=O)c2nc(SCC)ncc2Cl)s1	none
CC(C)c1ccc(NC(=S)N2CCN(Cc3ccccc3)CC2)cc1	none
COc1ccc(S(=O)(=O)N2c3cc(C)ccc3OCC2C(C)(C)C)cc1 (configuration not stated)	Jurkat NFkB inh 51 | Jurkat NFkB conf inactive
COc1ccc(C)cc1NC(=O)CSc1ccc(-c2ccccn2)nn1	Jurkat NFkB inh 53.0 | Jurkat NFkB conf inactive
Clc1ccc(-c2nnc(-c3ccccc3)o2)c(Cl)c1	none | Jurkat NFkB conf inactive
COc1ccccc1C(=O)COC(=O)C(NC(=O)Cc1ccccc1)C(C)C (configuration not stated)	none
O=C(Nc1scc(-c2ccc(F)cc2)c1C(=O)O)c1ccco1	none
CC(=NCCc1c(C)[nH]c2ccc(OC(F)(F)F)cc12)C1=C(O)CC(c2ccccc2)CC1=O (configuration not stated)	Jurkat NFkB inh 57 | Jurkat NFkB conf inactive
COc1ccc(C(C)=O)cc1COc1cccnc1[N+](=O)[O-]	Jurkat NFkB inh 55 | Jurkat NFkB conf inactive
CC(C)c1ccc(C2C3=C(COC3=O)Nc3cc4c(cc32)OCO4)cc1 (configuration not stated)	Jurkat NFkB inh 70 | Jurkat NFkB conf inactive
COc1cc(OC)c(OC)cc1/C=N/n1c(C)nnc1C	none
COc1nc(C)ccc1-c1noc(-c2ccco2)n1	none | Jurkat NFkB conf inactive
N=c1c2c(ncn1CCCO)Oc1c(ccc3ccccc13)C2c1ccccc1 (configuration not stated)	none (no result: Gli-Sufu block)
CCOc1ccc(C)cc1S(=O)(=O)n1cnc2ccccc21	Jurkat NFkB inh 54 | Jurkat NFkB conf inactive
O=C(Nc1ccc2c(c1)OCCO2)c1ccc2ccccc2n1	none | Jurkat NFkB conf inactive
COCCn1c(SCC(=O)c2ccccc2)nc2c(c1=O)SCC2	none
c1ccc(C2=NNC(=NCc3ccc4c(c3)OCO4)SC2)cc1	none
COc1ccc2c(CC(=O)NCc3ccc4c(c3)OCO4)coc2c1	none
N#CCC(CNc1ncc(C(F)(F)F)cc1Cl)OC(=O)c1cccc(C(F)(F)F)c1 (configuration not stated)	Jurkat NFkB inh 60 | Jurkat NFkB conf inactive
CN(C)Cc1ccc(-c2nc3cccc4c3n2CCNC4=O)cc1	Jurkat NFkB inh 57 | Jurkat NFkB conf inactive
CN(C)CCCn1cnc2c(c1=N)C(c1ccccc1)c1ccc3ccccc3c1O2 (configuration not stated)	MITF TRPM1 inh 99, Jurkat NFkB inh 87 | Jurkat NFkB conf inactive
Cc1ccc(C(=O)Nc2nc3c(s2)CCCC3)o1	none | Jurkat NFkB conf inactive
CCC(C)Cn1c(S(=O)(=O)O)nc2ccccc21 (configuration not stated)	none
Cc1cc(NC(=O)COC(=O)c2ccc(Cl)cc2)no1	none (no result: MITF TRPM1 inh, 697 NFkB inh, Jurkat NFkB inh, Gli-Sufu block)
CC(=O)c1sc(NC(=O)C=C(C)C)nc1C	none
CC(=O)Nc1nc2cc3c(cc2s1)OCCO3	none (no result: MITF TRPM1 inh)
COc1ccc(S(=O)(=O)N2CCCC2CNC(=O)C(=O)NCCc2ccccc2)cc1 (configuration not stated)	Jurkat NFkB inh 54 | Jurkat NFkB conf inactive
O=C(Nc1cc2c3c(c1)CC(=O)N3CCC2)c1cccc(F)c1	none
O=C(CSCc1ccco1)Nc1cc(C(F)(F)F)ccc1N1CCOCC1	none
CCC(C)(C)NC(=S)Nc1ccc(-c2nc3ccc(C)cc3s2)cc1	none | Jurkat NFkB conf inactive
O=C(NC(=S)Nc1ccc2c(c1)OCCO2)c1ccccc1	none | Jurkat NFkB conf inactive
C/C(=N\Nc1nncc2ccccc12)c1cccc(OC(F)F)c1	none | Jurkat NFkB conf inactive
COc1ccc(CCNc2cc(N3CCN(C(=O)c4ccccc4F)CC3)ccc2[N+](=O)[O-])cc1OC	MITF TRPM1 inh 83, Jurkat NFkB inh 58, Shn3 3UTR inh 88 | Jurkat NFkB conf 67
CCCCn1c2c(c(=N)c3c1CCC3)CCC2	Jurkat NFkB inh 58 | Jurkat NFkB conf 48
O=C(Nc1ccc(Cl)cc1Cl)c1cc2ccccc2o1	none | Jurkat NFkB conf inactive
